According to PubChem BioAssay (NCATS):
Records with an inconclusive call do not appear. A call without a number means that no potency is given here. The source made the active and inactive calls. Unless noted, calls come from the whole dose curve; as a rule, active = well fitted curve in the direction sought with a large enough effect; inconclusive = small, poorly fitted or top-dose-only effect, or another doubt; inactive = no such curve, though single readings can be large; an effect the other way counts as inactive or inconclusive.

Columns and labels:
[1] = biological target: Catechol O-methyltransferase (Homo sapiens) (UniProt P21964); test: Confirmatory Screen for Target Class Profiling of Small Molecule Inhibitors of Methyltransferases (AID 1745852; calls by dose curve; note: potency is the fitted concentration of half-maximal effect); settings: MTase-Glo luminescence, SAH detection, recombinant enzyme; measured here: COMT max response; stronger effect = lower value
Catechol O-methyltransferase (Homo sapiens), sequence (P21964 whole entry, looked up): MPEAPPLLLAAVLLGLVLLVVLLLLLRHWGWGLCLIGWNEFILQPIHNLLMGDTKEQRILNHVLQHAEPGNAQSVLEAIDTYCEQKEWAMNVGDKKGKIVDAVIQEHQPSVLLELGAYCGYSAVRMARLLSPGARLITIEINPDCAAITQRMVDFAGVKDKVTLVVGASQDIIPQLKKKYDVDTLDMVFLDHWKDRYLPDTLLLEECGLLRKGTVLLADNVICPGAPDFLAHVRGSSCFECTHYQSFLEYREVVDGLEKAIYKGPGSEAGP

[2] = biological target: Guanidinoacetate N-methyltransferase (Homo sapiens) (UniProt Q14353); test: as above; settings: MTase-Glo luminescence, SAH detection, recombinant enzyme; activity change, negative = inhibition: at 57.3 µM (top of the series)
[3] = biological target: Nicotinamide N-methyltransferase (Homo sapiens) (UniProt P40261); test: as above; settings: MTase-Glo luminescence, SAH detection, recombinant enzyme; measured here: NNMT max response; stronger effect = lower value
Nicotinamide N-methyltransferase (Homo sapiens), sequence (P40261 whole entry, looked up): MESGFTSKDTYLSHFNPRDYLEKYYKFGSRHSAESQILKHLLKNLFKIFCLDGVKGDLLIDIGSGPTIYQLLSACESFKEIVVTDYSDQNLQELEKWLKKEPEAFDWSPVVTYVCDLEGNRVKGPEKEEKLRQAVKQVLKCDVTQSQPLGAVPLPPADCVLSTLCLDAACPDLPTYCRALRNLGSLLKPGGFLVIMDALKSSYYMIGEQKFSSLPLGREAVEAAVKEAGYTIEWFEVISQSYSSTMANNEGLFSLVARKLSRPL

[4] = biological target: Phenylethanolamine N-methyltransferase (Homo sapiens) (UniProt P11086); test: as above; settings: MTase-Glo luminescence, SAH detection, recombinant enzyme; measured here: PNMT max response; stronger effect = lower value
Phenylethanolamine N-methyltransferase (Homo sapiens), sequence (P11086 whole entry, looked up): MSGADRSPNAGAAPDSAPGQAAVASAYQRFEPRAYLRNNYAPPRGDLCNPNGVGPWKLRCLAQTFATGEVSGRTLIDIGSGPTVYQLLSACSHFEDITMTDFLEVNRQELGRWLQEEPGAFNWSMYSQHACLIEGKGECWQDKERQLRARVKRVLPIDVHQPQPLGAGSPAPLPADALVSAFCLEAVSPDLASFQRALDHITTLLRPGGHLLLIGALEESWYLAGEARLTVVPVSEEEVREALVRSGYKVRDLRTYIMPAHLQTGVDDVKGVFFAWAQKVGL

[5] = biological target: Cytochrome P450 3A4 (Homo sapiens) (UniProt P08684); test: qHTS Assay for Activators of Cytochrome P450 3A4 (AID 885); settings: recombinant CYP3A4, Luciferin-PPXE luminescence, 60 min; series mostly up to 57.1 µM; note: nearly all actives have a fitted effect of over 65% in size
Cytochrome P450 3A4 (Homo sapiens), sequence (P08684 whole entry, looked up): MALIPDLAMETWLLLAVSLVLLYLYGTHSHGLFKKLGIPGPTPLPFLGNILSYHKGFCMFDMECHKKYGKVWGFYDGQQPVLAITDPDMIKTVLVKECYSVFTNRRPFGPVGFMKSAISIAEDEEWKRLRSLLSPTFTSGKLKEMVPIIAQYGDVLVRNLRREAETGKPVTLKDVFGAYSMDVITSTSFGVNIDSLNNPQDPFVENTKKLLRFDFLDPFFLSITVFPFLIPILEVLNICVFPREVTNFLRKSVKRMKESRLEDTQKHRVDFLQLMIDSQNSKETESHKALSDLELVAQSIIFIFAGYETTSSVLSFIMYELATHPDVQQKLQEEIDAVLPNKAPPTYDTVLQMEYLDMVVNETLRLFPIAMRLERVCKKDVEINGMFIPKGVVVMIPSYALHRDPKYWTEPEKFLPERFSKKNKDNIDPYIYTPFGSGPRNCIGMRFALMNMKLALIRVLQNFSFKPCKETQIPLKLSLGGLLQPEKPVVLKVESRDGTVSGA
How it was run: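 Activators are scored by enhanced luminescence from CYP3A4 conversion of luciferin-PPXE (25uM, equal to KM) to luciferin, after 60 min at RT with an NADPH-regenerating system.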

[6] = biological target: ATP-dependent 6-phosphofructokinase (Trypanosoma brucei brucei) (UniProt O15648); test: qHTS Assay to Find Inhibitors of T. brucei phosphofructokinase: hit validation (AID 492961);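 note: luminescence reports ADP formed as PFK phosphorylates fructose-6-phosphate with ATP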; settings: T. brucei PFK, ADP-Glo luminescence; series mostly up to 51.4 µM
ATP-dependent 6-phosphofructokinase (Trypanosoma brucei brucei), sequence (O15648 whole entry, looked up): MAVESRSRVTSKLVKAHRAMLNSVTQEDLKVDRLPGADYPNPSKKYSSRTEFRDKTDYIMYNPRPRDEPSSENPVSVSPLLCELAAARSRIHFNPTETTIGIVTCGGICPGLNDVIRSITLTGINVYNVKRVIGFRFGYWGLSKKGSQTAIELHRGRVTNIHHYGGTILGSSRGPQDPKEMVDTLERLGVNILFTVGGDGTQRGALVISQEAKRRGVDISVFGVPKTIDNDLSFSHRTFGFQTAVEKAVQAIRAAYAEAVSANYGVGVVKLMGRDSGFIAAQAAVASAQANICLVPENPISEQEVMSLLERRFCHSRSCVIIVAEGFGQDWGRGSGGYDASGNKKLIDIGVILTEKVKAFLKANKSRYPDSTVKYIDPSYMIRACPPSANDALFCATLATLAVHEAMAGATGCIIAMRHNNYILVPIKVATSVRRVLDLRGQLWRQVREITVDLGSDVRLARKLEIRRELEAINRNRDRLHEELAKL
How it was run: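 Reaction: 0.1 M triethanolamine pH 8.0, 5 mM MgCl2, F6P 0.5 mM, ATP 0.1 mM, PFK 1.25 nM, 45 min RT. Read-out: ADP-Glo luminescence. Analysis: concentration-response fits, classed by r2 and efficacy.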

[7] = biological target: Luciferin 4-monooxygenase (Photinus pyralis) (UniProt P08659); test: Biochemical firefly luciferase enzyme assay for NPC (AID 624030); note: nearly all actives have a fitted effect of over 70% in size; note: potency is the fitted concentration of half-maximal effect;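 for activity change, negative = inhibition: purified P. pyralis luciferase at 10 nM with luciferin and ATP substrate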; settings: purified P. pyralis luciferase, luminescence, 5 min; series mostly up to 58.6 µM
Luciferin 4-monooxygenase (Photinus pyralis), sequence (P08659 whole entry, looked up): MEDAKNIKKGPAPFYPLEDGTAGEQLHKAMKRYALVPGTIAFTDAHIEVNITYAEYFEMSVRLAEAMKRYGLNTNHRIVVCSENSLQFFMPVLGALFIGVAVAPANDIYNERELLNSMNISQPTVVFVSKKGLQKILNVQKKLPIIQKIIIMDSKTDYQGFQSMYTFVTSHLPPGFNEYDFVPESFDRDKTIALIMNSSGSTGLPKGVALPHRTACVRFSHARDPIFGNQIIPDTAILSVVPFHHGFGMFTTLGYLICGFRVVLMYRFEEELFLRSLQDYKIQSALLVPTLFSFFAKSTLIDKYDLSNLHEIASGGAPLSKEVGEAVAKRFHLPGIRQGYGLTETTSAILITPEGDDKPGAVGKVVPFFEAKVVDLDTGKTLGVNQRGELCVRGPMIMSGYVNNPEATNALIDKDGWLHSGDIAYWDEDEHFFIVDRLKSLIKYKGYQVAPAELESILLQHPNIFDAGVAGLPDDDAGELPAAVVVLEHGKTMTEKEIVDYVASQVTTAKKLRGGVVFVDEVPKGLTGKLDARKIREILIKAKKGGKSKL
How it was run: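 Counter-screen for direct inhibition of the luciferase enzyme by approved-drug library compounds, run at 10 nM enzyme in 50 mM Tris acetate (final). Luminescence was read within 5 min of enzyme-buffer addition and normalized to PTC124 versus DMSO (0%).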

3D7 = test: qHTS profiling for inhibitors of Plasmodium falciparum proliferation (AID 504749); note: nearly all actives have a fitted effect of over 60% in size; note: potency is the fitted concentration of half-maximal effect; settings: P. falciparum in erythrocytes, SYBR Green DNA, 72 h; series mostly up to 28.7 µM
How it was run: (§1)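 Quantitative HTS: compounds pinned into medium, infected erythrocytes added (0.3% parasitemia, 2.5% hematocrit), 72 h culture at 37 C under 5% CO2. Saponin/Triton lysis with SYBR Green I, overnight RT, then fluorescence read.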

ATS189 = test: as above; settings: P. falciparum in erythrocytes, SYBR Green DNA, 72 h; series mostly up to 28.7 µM
How it was run: as §1

CP185 = test: as above; settings: P. falciparum in erythrocytes, SYBR Green DNA, 72 h; series mostly up to 28.7 µM
How it was run: as §1

CP192 = test: as above; settings: P. falciparum in erythrocytes, SYBR Green DNA, 72 h; series mostly up to 28.7 µM
How it was run: as §1

CP194 = test: as above; settings: P. falciparum in erythrocytes, SYBR Green DNA, 72 h; series mostly up to 28.7 µM
How it was run: as §1

CP201 = test: as above; settings: P. falciparum in erythrocytes, SYBR Green DNA, 72 h; series mostly up to 28.7 µM
How it was run: as §1

CP247 = test: as above; settings: P. falciparum in erythrocytes, SYBR Green DNA, 72 h; series mostly up to 28.7 µM
How it was run: as §1

CP291 = test: as above; settings: P. falciparum in erythrocytes, SYBR Green DNA, 72 h; series mostly up to 28.7 µM
How it was run: as §1

DIV30 = test: as above; settings: P. falciparum in erythrocytes, SYBR Green DNA, 72 h; series mostly up to 28.7 µM
How it was run: as §1

P94_40 = test: as above; settings: P. falciparum in erythrocytes, SYBR Green DNA, 72 h; series mostly up to 28.7 µM
How it was run: as §1

TAB113 = test: as above; settings: P. falciparum in erythrocytes, SYBR Green DNA, 72 h; series mostly up to 28.7 µM
How it was run: as §1

[8] = biological target: Cytochrome P450 2D6 (Homo sapiens) (UniProt P10635); test: Cytochrome P450 family 2 subfamily D member 6 (CYP2D6) small molecule antagonists: luciferase biochemical (cell-free) qHTS assay (AID 1645840; active = well fitted curve in the direction sought with a large enough effect in the repeat runs; an effect the other way counts as inactive or inconclusive; note: nearly all actives have a fitted effect of over 55% in size; note: potency is the fitted concentration of half-maximal effect); settings: P450-Glo CYP2D6 enzyme, luciferin luminescence, 1 h; series mostly up to 57.4 µM
Cytochrome P450 2D6 (Homo sapiens), sequence (P10635 whole entry, looked up): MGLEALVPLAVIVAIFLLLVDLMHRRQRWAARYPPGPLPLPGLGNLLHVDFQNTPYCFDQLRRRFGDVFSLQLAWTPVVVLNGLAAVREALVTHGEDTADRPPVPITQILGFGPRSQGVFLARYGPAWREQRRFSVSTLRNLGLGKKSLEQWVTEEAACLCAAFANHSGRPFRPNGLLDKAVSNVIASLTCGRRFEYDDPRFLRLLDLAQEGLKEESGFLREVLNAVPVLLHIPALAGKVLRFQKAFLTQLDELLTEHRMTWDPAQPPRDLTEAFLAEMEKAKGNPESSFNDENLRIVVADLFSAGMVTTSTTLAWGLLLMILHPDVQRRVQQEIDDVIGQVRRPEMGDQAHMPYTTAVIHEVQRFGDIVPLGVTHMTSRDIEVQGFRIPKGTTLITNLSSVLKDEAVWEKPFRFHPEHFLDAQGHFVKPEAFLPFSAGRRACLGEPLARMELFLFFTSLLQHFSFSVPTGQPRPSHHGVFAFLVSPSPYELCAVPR
How it was run: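 P450-Glo CYP2D6 system: proluciferin substrate converted by enzyme to luciferin, read by luminescence proportional to activity. Enzyme-substrate mix with compound 10 min at room temperature, then NADPH regeneration 1 h before detection reagent.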

[9] = biological target: Cytochrome P450 2C9 (Homo sapiens) (UniProt P11712); test: Cytochrome P450 family 2 subfamily C member 9 (CYP2C9) small molecule antagonists: luciferase biochemical (cell-free) qHTS assay (AID 1645842; active = well fitted curve in the direction sought with a large enough effect in the repeat runs; an effect the other way counts as inactive or inconclusive; note: nearly all actives have a fitted effect of over 55% in size; note: potency is the fitted concentration of half-maximal effect); settings: P450-Glo CYP2C9 enzyme assay, luciferin luminescence; series mostly up to 57.4 µM
Cytochrome P450 2C9 (Homo sapiens), sequence (P11712 whole entry, looked up): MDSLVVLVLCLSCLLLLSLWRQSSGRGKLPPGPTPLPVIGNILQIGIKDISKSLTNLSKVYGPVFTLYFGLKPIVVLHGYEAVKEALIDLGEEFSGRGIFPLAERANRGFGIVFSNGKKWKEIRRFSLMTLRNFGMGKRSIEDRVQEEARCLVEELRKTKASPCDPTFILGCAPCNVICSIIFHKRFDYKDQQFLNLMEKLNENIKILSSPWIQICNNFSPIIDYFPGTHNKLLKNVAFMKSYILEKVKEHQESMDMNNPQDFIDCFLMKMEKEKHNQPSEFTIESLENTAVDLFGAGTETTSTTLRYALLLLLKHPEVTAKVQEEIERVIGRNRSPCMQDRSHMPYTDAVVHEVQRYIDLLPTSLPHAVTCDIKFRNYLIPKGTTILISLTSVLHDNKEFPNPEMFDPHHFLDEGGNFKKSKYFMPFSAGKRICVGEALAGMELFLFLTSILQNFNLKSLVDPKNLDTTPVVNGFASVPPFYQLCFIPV
How it was run: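 P450-Glo CYP2C9 system: proluciferin substrate with enzyme in mix containing 0.4% BSA, 10 min at room temperature, then NADPH regeneration solution added and incubated 1 h at 37C. Detection reagent stopped reaction; luminescence read after 20 min as RLU.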

O=C(/C=C/C#Cc1cccc(NS(=O)(=O)c2ccccc2)c1)NO
activity [1]: 41.7% | activity change, negative = inhibition [2]: -11.3% | activity [3]: -13.8% | activity [4]: 1.13%

COc1cc2c(NC3CCN(C4CCCCC4)CC3)nc(N3CCCN(C(C)C)CC3)nc2cc1OCCCN1CCCCC1
activity [1]: -2.63% | activity change, negative = inhibition [2]: 5.88% | activity [3]: -10.6% | activity [4]: -1.48%

O=C(/C=C/c1ccc(CN(CCO)CCc2c[nH]c3ccccc23)cc1)NO
activity [1]: 18.9% | Potency [2]: 34.3 µM (active) | activity [3]: -12.8% | activity [4]: -2.68%

C=C[C@@](C)(O)CC[C@@H]1[C@@]2(C)CCCC(C)(C)[C@@H]2CC[C@@]1(C)O
Potency [5]: inactive

C[C@@]12C(=O)OC(=O)[C@]1(C)[C@H]1CC[C@@H]2O1
outcome [6]: inactive | Potency [7]: inactive | Potency (3D7): 3.16 µM (active) | Potency (ATS189): 2.82 µM (active) | Potency (CP185): 2.51 µM (active) | Potency (CP192): 4.55 µM (active) | Potency (CP194): 2.87 µM (active) | Potency (CP201): 3.61 µM (active) | Potency (CP247): 1.78 µM (active) | Potency (CP291): 3.22 µM (active) | Potency (DIV30): 5.73 µM (active) | Potency (P94_40): 2.51 µM (active) | Potency (TAB113): 3.98 µM (active)

Cc1c(CN2CCN(C(=O)[C@H](C)O)CC2)sc2c(N3CCOCC3)nc(-c3cnc(N)nc3)nc12
Potency [8]: inactive | Potency [9]: inactive

NS(=O)(=O)c1ccc(Cc2c(-c3cccc(-c4ccccc4)c3)nn(-c3nc(C(=O)O)cs3)c2CC2CC2)cc1
Potency [9]: 21.3 µM (active)

COC[C@@H](c1ccc(C(F)(F)F)cc1)N1CCN(C2(C)CCN(C(=O)c3c(C)ncnc3C)CC2)C[C@@H]1C
Potency [7]: inactive

CC(/C=C1\SC(=S)N(CC(=O)O)C1=O)=C\c1ccccc1
outcome [6]: inactive | Potency [7]: 6.42 µM (active) | Potency (3D7): inactive | Potency (ATS189): inactive | Potency (CP185): inactive | Potency (CP192): inactive | Potency (CP194): inactive | Potency (CP201): inactive | Potency (CP247): inactive | Potency (CP291): inactive | Potency (DIV30): inactive | Potency (P94_40): inactive | Potency (TAB113): inactive

C[C@H](CCC(=O)O)[C@H]1CC[C@H]2[C@@H]3[C@@H](O)C[C@@H]4C[C@H](O)CC[C@]4(C)[C@H]3CC[C@]12C
Potency [8]: inactive

O=C(/C=C/c1cccnc1)NCCCCC1CCN(C(=O)c2ccccc2)CC1
Potency [8]: 16.9 µM (active) | Potency [9]: 13.5 µM (active)

C=C1CCC2[C@](C)(CO)C(O)CC[C@]2(C)C1C/C=C1/C(=O)OCC1O (some centres undefined)
Potency [5]: inactive | outcome [6]: inactive | Potency [7]: inactive | Potency (3D7): inactive | Potency (ATS189): inactive | Potency (CP185): inactive | Potency (CP192): inactive | Potency (CP194): inactive | Potency (CP201): inactive | Potency (CP247): 11.2 µM (active) | Potency (CP291): inactive | Potency (DIV30): inactive | Potency (P94_40): inactive | Potency (TAB113): inactive

Cc1cccc(/C=N/Nc2cc(N3CCOCC3)nc(OCCc3ccccn3)n2)c1
Potency [8]: 10.7 µM (active) | Potency [9]: 7.56 µM (active)

Cn1cc(/C=C2\C(=O)Nc3cccnc32)c2ccccc21
Potency [9]: inactive

CN(CCOc1ccc(C[C@H](Nc2ccccc2C(=O)c2ccccc2)C(=O)O)cc1)c1ccccn1
Potency [5]: inactive
